The values below come from publication PMC9911399, “Two distinct binding modes provide the RNA-binding protein RbFox with extraordinary sequence specificity”.

Numbering of substitutions follows the chain as printed; changes in the protein carry UniProt numbers. Whole data set: some 16,000 sequences, median “ka relative to ugcaugu” near 0.096, cut for the highest 2% near 0.35. The sample as a whole holds a higher share of the highest values than the screen did.

The chains are these.
T1: RBFOX1 RRM RbFoxmut (Fox-RRM*) (Homo sapiens, UniProt Q9NWB1 109-208, R118D;E147R;N151S;E152T)
T1 sequence: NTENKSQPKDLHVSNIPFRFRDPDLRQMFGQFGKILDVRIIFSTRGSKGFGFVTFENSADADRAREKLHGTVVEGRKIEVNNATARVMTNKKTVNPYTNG

B1: CAUAUAU (DNA:RNA)
RNA: GGGAGACCGGAAUUCAGAUUGUCCCAUAUAUUUAAAUCCCGUCGUAGCCACCA
DNA 1: CAATCTGAATTCCGGTCTCCC
DNA 2: TGGTGGCTACGACGGGATT
B2: CGAAACU (DNA:RNA)
RNA: B1 RNA with A26G, U27A, U29A, A30C
DNA 1: CAATCTGAATTCCGGTCTCCC
DNA 2: TGGTGGCTACGACGGGATT
B3: GAGCAUC (DNA:RNA)
RNA: B1 RNA with C25G, U27G, A28C, U29A, A30U, U31C
DNA 1: CAATCTGAATTCCGGTCTCCC
DNA 2: TGGTGGCTACGACGGGATT
B4: GAGCAUG (DNA:RNA)
RNA: B1 RNA with C25G, U27G, A28C, U29A, A30U, U31G
DNA 1: CAATCTGAATTCCGGTCTCCC
DNA 2: TGGTGGCTACGACGGGATT
B5: GAGAAUG (DNA:RNA)
RNA: B1 RNA with C25G, U27G, U29A, A30U, U31G
DNA 1: CAATCTGAATTCCGGTCTCCC
DNA 2: TGGTGGCTACGACGGGATT
B6: GAGACCG (DNA:RNA)
RNA: B1 RNA with C25G, U27G, U29C, A30C, U31G
DNA 1: CAATCTGAATTCCGGTCTCCC
DNA 2: TGGTGGCTACGACGGGATT
B7: GUAAAUG (DNA:RNA)
RNA: B1 RNA with C25G, A26U, U27A, U29A, A30U, U31G
DNA 1: CAATCTGAATTCCGGTCTCCC
DNA 2: TGGTGGCTACGACGGGATT
B8: CUAAAUG (DNA:RNA)
RNA: B1 RNA with A26U, U27A, U29A, A30U, U31G
DNA 1: CAATCTGAATTCCGGTCTCCC
DNA 2: TGGTGGCTACGACGGGATT
B9: GAGAUUG (DNA:RNA)
RNA: B1 RNA with C25G, U27G, A30U, U31G
DNA 1: CAATCTGAATTCCGGTCTCCC
DNA 2: TGGTGGCTACGACGGGATT
B10: ACGAAUG (DNA:RNA)
RNA: B1 RNA with C25A, A26C, U27G, U29A, A30U, U31G
DNA 1: CAATCTGAATTCCGGTCTCCC
DNA 2: TGGTGGCTACGACGGGATT
B11: CGGAAUG (DNA:RNA)
RNA: B1 RNA with A26G, U27G, U29A, A30U, U31G
DNA 1: CAATCTGAATTCCGGTCTCCC
DNA 2: TGGTGGCTACGACGGGATT
B12: GAGAGCA (DNA:RNA)
RNA: B1 RNA with C25G, U27G, U29G, A30C, U31A
DNA 1: CAATCTGAATTCCGGTCTCCC
DNA 2: TGGTGGCTACGACGGGATT
B13: ACGAAUC (DNA:RNA)
RNA: B1 RNA with C25A, A26C, U27G, U29A, A30U, U31C
DNA 1: CAATCTGAATTCCGGTCTCCC
DNA 2: TGGTGGCTACGACGGGATT
B14: ACGAUUG (DNA:RNA)
RNA: B1 RNA with C25A, A26C, U27G, A30U, U31G
DNA 1: CAATCTGAATTCCGGTCTCCC
DNA 2: TGGTGGCTACGACGGGATT
B15: CUAUAAG (DNA:RNA)
RNA: B1 RNA with A26U, U27A, A28U, U29A, U31G
DNA 1: CAATCTGAATTCCGGTCTCCC
DNA 2: TGGTGGCTACGACGGGATT
B16: GUCAGCC (DNA:RNA)
RNA: B1 RNA with C25G, A26U, U27C, U29G, A30C, U31C
DNA 1: CAATCTGAATTCCGGTCTCCC
DNA 2: TGGTGGCTACGACGGGATT
B17: GCACGGU (DNA:RNA)
RNA: B1 RNA with C25G, A26C, U27A, A28C, U29G, A30G
DNA 1: CAATCTGAATTCCGGTCTCCC
DNA 2: TGGTGGCTACGACGGGATT
B18: CUAAUAG (DNA:RNA)
RNA: B1 RNA with A26U, U27A, U31G
DNA 1: CAATCTGAATTCCGGTCTCCC
DNA 2: TGGTGGCTACGACGGGATT
B19: UCCGCGC (DNA:RNA)
RNA: GGGAGACCGGAAUUCAGAUUGUCCUCCGCGCUUAAAUCCCGUCGUAGCCACCA
DNA 1: CAATCTGAATTCCGGTCTCCC
DNA 2: TGGTGGCTACGACGGGATT
B20: CCCAGAA (DNA:RNA)
RNA: B1 RNA with A26C, U27C, U29G, U31A
DNA 1: CAATCTGAATTCCGGTCTCCC
DNA 2: TGGTGGCTACGACGGGATT
B21: CAGAUUG (DNA:RNA)
RNA: B1 RNA with U27G, A30U, U31G
DNA 1: CAATCTGAATTCCGGTCTCCC
DNA 2: TGGTGGCTACGACGGGATT
B22: UAGAAUG (DNA:RNA)
RNA: B1 RNA with C25U, U27G, U29A, A30U, U31G
DNA 1: CAATCTGAATTCCGGTCTCCC
DNA 2: TGGTGGCTACGACGGGATT
B23: UAGAAUC (DNA:RNA)
RNA: B1 RNA with C25U, U27G, U29A, A30U, U31C
DNA 1: CAATCTGAATTCCGGTCTCCC
DNA 2: TGGTGGCTACGACGGGATT
B24: CAGAAUG (DNA:RNA)
RNA: B1 RNA with U27G, U29A, A30U, U31G
DNA 1: CAATCTGAATTCCGGTCTCCC
DNA 2: TGGTGGCTACGACGGGATT
B25: UAGAUUG (DNA:RNA)
RNA: B1 RNA with C25U, U27G, A30U, U31G
DNA 1: CAATCTGAATTCCGGTCTCCC
DNA 2: TGGTGGCTACGACGGGATT

The assay has as its target T1, RBFOX1 RRM RbFoxmut (Fox-RRM*). The assay can be described thus: EMSA; HiTS-Eq, 1 nM pool, 10 min; buffer printed only for the single-RNA assays: 10 mM Tris pH 7.5, 150 mM NaCl, 3.4 mM EDTA, 0.001% NP-40, 30 C. The conditions noted are these: tags: His6 N-terminal (pET28a); label: 5' 32P. Put shortly:
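These values rest on relative association constants, computed from read-count changes of each RNA species versus the control reaction and normalised to the cognate motif. Reads came from free RNA recovered by 8% native PAGE after purified RbFox RRM (wild type or mutant) at increasing concentrations was equilibrated for 10 min in 50 µL with 1 nM of a 5′-radiolabelled pool with 7 randomized nucleotides and DNA-annealed flanks.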
For B1, the binding signal is 0.114 KA relative to UGCAUGU.
As for B2, the figure is 0.0571 KA relative to UGCAUGU.
The figure for B3 is 0.278 KA relative to UGCAUGU; for B4 it is 1.12 KA relative to UGCAUGU.
As for B5, the figure is 1.5 KA relative to UGCAUGU; as for B6, 0.0845 KA relative to UGCAUGU.
On to B7, for which the binding signal is 0.125 KA relative to UGCAUGU.
As for B8, the figure is 0.0852 KA relative to UGCAUGU.
The figure for B9 is 0.314 KA relative to UGCAUGU.
As for B10, the figure is 1.2 KA relative to UGCAUGU; as for B11, 1.43 KA relative to UGCAUGU; as for B12, 0.151 KA relative to UGCAUGU.
Consider B13, for which the binding signal is 0.283 KA relative to UGCAUGU.
The figure for B14 is 0.234 KA relative to UGCAUGU; for B15 it is 0.0991 KA relative to UGCAUGU; for B16 it is 0.0902 KA relative to UGCAUGU.
As for B17, the binding signal is 0.289 KA relative to UGCAUGU.
As for B18, the figure is 0.0844 KA relative to UGCAUGU.
As for B19, the figure is 0.0955 KA relative to UGCAUGU; as for B20, 0.0718 KA relative to UGCAUGU.
For the molecule B21, the binding signal is 0.225 KA relative to UGCAUGU.
Regarding B22, the binding signal was 0.953 KA relative to UGCAUGU.
With B23, the binding signal is 0.125 KA relative to UGCAUGU.
The figure for B24 is 1.17 KA relative to UGCAUGU; for B25 it is 0.194 KA relative to UGCAUGU.
